Reference: PubChem BioAssay
Calls of active or inactive are those of the source. Unless noted, the rule behind the calls is not given here.

Columns and labels:
[1] = test system: Wnt5a (protein binding on small-molecule microarray); experiment: Wnt5a binders on small-molecule microarray, primary screen, biophysical, 635/667 nm fluorescence (AID 1142); details: 635 nm fluorescence, higher = more signal;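 note: fluorescence read at 667 nm with signal to noise per printed feature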
[2] = cell viability in Huh7 cells, primary screen, cytotoxicity control for HCV replication inhibitor project, CellTiter-Glo luminescence, basal, 48 h (AID 1143); details: Huh7 HCV replicon, higher = more signal, called active from +8 up or from −8 down;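 note: Huh7 hepatoma cells carrying a hepatitis C replication reporter with no stimulus; test concentration not given here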
[3] = P. aeruginosa biofilm formation inhibitors, primary screen, PAO1 strain, BacTiter-Glo luminescence, LB-PBS (AID 1144); details: 12 h, higher = more signal
[4] = CREB reporter modulators without forskolin, primary screen, cell-based, PC12, CRE-LacZ reporter, unstimulated (AID 1145); details: no forskolin, luminescence, 4.5 h, higher = more signal, called active from +8 up or from −8 down
[5] = CREB reporter modulators under forskolin, primary screen, cell-based, PC12, CRE-LacZ reporter, forskolin-stimulated (AID 1146); details: luminescence, 4.5 h, higher = more signal, called active from +8 up or from −8 down;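 note: PC12 cells with 6xCRE LacZ reporter stimulated by forskolin 10 µM; beta-galactosidase reporter signal reflecting CREB driven transcription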
[6] = molecular target: Streptavidin (Streptomyces avidinii) (UniProt P22629); experiment: streptavidin binders on small-molecule microarray, primary screen, artefact control for SMM compound annotation, biophysical, 635/667 nm fluorescence (AID 1147); details: streptavidin binding, higher = more signal;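 note: signal reflects streptavidin binding to arrayed compounds as a control protein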
Sequence of Streptavidin (Streptomyces avidinii) (P22629 whole entry, looked up): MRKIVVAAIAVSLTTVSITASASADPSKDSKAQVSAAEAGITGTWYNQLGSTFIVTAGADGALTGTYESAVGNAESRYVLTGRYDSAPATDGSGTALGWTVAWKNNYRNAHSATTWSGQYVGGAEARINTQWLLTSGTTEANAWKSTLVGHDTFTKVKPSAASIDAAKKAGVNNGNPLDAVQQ

[7] = small-molecule binders of probe aInhba, primary screen, biochemical, small-molecule microarray, 635/667 nm fluorescence (AID 1148); details: higher = more signal;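 note: score merges 667nm spot fluorescence with signal-to-noise for antibody binding to printed compounds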
[8] = molecular target: Torsin-1A (Homo sapiens) (UniProt O14656); experiment: torsin A binders from cell lysate, primary screen, small-molecule microarray, wild-type, 635/667 nm (AID 1149); details: COS7 hTOR1A-WT lysate, 635 nm fluorescence, higher = more signal
Sequence of Torsin-1A (Homo sapiens) (O14656 whole entry, looked up): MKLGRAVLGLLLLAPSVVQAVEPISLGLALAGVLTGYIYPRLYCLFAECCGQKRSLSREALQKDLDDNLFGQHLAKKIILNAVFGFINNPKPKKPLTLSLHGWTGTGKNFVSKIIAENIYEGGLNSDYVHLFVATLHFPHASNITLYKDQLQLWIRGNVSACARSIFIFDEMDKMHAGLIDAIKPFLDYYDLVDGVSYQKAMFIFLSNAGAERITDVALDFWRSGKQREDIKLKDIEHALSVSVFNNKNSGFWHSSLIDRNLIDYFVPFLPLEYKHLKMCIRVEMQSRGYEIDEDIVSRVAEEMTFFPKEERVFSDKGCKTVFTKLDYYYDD

[9] = molecular target: Torsin-1A (Homo sapiens) (UniProt O14656); experiment: small-molecule binders of mutant TOR1A in lysate, primary screen, cell lysate, small-molecule microarray, COS7 lysate, 635/667 nm fluorescence (AID 1150); details: COS7 hTOR1A mutant lysate, 635 nm fluorescence, higher = more signal;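 note: score pools 667 nm emission and signal to noise measuring lysate protein binding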
[10] = test system: Sonic hedgehog protein (Shh); experiment: small-molecule binders of Shh protein, primary screen, biochemical, small-molecule microarray, 635/667 nm fluorescence (AID 1151); details: small-molecule microarray binding, 635 nm fluorescence; higher = more signal;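 note: Shh protein binding to compounds spotted on small-molecule microarray slides; score combines spot fluorescence intensity with signal-to-noise across triplicate slides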
[11] = E. coli DRC41 culture turbidity changes, primary screen, E. coli filamentation inducer project, strain DRC41, OD650, 48 h (AID 1152);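 note: E. coli MC1000 strain DRC41 lacking acrAB efflux pump and sulA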; details: E. coli DRC41 (acrAB sulA), higher = more signal, called active from +8 up or from −8 down
[12] = small-molecule binders of probe aLefty1, primary screen, biochemical, small-molecule microarray, 635/667 nm fluorescence (AID 1153); details: higher = more signal;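 note: score merges spot fluorescence with signal-to-noise ratio from the scanned slide images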
[13] = PSAC antagonists in infected red cells, primary screen, cell-based, P. falciparum Indochina, OD700, 1 h (AID 1154); details: P. falciparum Indochina infected RBC osmotic lysis, higher = more signal, called active from +8 up or from −8 down
[14] = PSAC antagonists in infected red cells, primary screen, cell-based, P. falciparum Indochina, OD700, 2 h (AID 1155);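 note: lysis reports solute entry through the parasite surface anion channel PSAC; channel blockers reduce lysis of infected cells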; details: P. falciparum Indochina infected erythrocytes, osmotic lysis OD700; higher = more signal, called active from +8 up or from −8 down
[15] = osmotic lysis modulators in infected erythrocytes, primary screen, PSAC antagonist project, cell-based, P. falciparum Indochina, OD700, 3 h (AID 1156); details: higher = more signal, called active from +8 up or from −8 down
[16] = PSAC antagonists in infected red cells, primary screen, cell-based, P. falciparum Indochina, OD700, 18 h (AID 1157); details: P. falciparum Indochina infected erythrocytes, osmotic lysis OD700, 18 h; higher = more signal, called active from +8 up or from −8 down
[17] = modulators of S6 phosphorylation in cells, primary screen, cell-based, A549, cytoblot, luminescence, serum-stimulated (AID 1158); details: A549 phospho-S6 cytoblot, 5 h, higher = more signal;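 note: serum-stimulated A549 lung adenocarcinoma cells; signal is phosphorylated S6 detected by cytoblot immunostaining with HRP secondary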
[18] = molecular target: NADPH oxidase 2 (Homo sapiens) (UniProt P04839); experiment: NOX2-dependent H2O2 signal modulators, primary screen, NOX inhibitor project, cell-based, HEK293-NOX2, PMA-stimulated, Amplex Red fluorescence (AID 1159); details: 45 min, higher = more signal, called active from +8 up or from −8 down; note: test concentration not given here
Sequence of NADPH oxidase 2 (Homo sapiens) (P04839 whole entry, looked up): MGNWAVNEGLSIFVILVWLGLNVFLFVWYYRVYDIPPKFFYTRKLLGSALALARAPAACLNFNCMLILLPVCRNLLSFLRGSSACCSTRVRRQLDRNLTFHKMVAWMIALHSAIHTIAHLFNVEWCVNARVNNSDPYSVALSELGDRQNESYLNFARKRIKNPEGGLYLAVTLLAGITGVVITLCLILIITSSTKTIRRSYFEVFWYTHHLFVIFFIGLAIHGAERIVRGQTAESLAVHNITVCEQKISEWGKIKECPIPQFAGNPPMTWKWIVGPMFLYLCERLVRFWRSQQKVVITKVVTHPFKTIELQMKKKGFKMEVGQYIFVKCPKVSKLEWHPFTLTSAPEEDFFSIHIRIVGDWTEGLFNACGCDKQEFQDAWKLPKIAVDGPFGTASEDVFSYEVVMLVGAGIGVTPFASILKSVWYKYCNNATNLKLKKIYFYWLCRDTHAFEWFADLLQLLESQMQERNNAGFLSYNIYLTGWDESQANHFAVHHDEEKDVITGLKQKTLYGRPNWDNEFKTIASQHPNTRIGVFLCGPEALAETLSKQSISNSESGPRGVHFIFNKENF

[19] = molecular target: NADPH oxidase 4 (Homo sapiens) (UniProt Q9NPH5); experiment: NOX4-dependent H2O2 signal modulators, primary screen, NOX inhibitor project, cell-based, HEK293-NOX4, tetracycline-induced, Amplex Red fluorescence (AID 1160); details: 45 min, higher = more signal, called active from +8 up or from −8 down
Sequence of NADPH oxidase 4 (Homo sapiens) (Q9NPH5 whole entry, looked up): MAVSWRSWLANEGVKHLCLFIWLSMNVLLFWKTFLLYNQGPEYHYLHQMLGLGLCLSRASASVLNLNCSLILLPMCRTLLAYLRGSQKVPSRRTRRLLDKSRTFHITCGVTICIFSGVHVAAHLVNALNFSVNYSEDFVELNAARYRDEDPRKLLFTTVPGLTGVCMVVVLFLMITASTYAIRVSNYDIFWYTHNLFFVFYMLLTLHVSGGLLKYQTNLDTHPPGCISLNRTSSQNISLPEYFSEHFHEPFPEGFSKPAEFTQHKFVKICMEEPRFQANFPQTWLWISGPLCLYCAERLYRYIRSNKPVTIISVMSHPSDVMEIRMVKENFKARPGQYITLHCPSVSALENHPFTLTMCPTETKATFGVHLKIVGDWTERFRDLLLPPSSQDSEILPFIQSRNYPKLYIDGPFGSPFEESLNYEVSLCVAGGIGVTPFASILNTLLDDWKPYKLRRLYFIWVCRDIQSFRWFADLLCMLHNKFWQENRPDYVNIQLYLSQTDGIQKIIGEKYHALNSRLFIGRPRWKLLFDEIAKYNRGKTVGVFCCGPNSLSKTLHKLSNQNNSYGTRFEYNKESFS

[20] = molecular target: NADPH oxidase 5 (Homo sapiens) (UniProt Q96PH1); experiment: NOX5-dependent H2O2 signal modulators, primary screen, NOX inhibitor project, cell-based, HEK293-NOX5, Amplex Red fluorescence (AID 1161); details: HEK293-NOX5, ionomycin, 45 min, higher = more signal
Sequence of NADPH oxidase 5 (Homo sapiens) (Q96PH1 whole entry, looked up): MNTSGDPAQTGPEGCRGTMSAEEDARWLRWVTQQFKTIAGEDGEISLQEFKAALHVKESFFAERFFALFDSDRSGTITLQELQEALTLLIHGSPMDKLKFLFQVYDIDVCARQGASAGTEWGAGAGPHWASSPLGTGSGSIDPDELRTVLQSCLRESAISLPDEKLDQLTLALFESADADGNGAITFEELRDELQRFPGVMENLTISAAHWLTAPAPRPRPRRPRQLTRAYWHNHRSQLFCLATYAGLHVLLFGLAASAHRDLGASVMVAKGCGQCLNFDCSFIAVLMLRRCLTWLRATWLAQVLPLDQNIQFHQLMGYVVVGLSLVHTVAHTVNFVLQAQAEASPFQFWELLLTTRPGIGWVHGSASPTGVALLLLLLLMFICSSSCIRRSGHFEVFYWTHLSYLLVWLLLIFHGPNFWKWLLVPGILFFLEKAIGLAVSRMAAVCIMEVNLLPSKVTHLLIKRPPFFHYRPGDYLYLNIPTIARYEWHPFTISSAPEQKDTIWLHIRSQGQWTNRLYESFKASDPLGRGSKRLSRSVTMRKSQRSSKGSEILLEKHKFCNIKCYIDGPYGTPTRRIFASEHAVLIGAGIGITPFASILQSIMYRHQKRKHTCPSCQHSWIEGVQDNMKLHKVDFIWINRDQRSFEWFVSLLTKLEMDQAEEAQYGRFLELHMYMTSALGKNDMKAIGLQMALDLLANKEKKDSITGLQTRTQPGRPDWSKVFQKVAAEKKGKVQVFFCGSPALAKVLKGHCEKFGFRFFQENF

## Cc1ccc(S[C@]2(C(=O)NC3CC3)CC(=O)N(Cc3ccccc3)[C@@H]2c2ccc(CO)cc2I)cc1
[1]
  composite z-score: -0.232
[2]
  z-score: -2.1 (inactive)
[3]
  z-score: -0.0682 (inactive)
[4]
  z-score: 1.04 (inactive)
[5]
  z-score: 1.03 (inactive)
[6]
  composite z-score: -0.716
[7]
  composite z-score: 0.235
[8]
  composite z-score: -1.19
[9]
  composite z-score: -1.63
[10]
  composite z-score: -0.517
[11]
  z-score: 1.24 (inactive)
[12]
  composite z-score: 0.238
[13]
  z-score: 7.63 (inactive)
[14]
  z-score: 1.12 (inactive)
[15]
  z-score: -0.282 (inactive)
[16]
  z-score: 0.401 (inactive)
[17]
  z-score: 0.402
[18]
  z-score: 1.7 (inactive)
[19]
  z-score: -1.16 (inactive)
[20]
  z-score: 1.1

## [N-]=[N+]=Nc1ccccc1[C@H]1OC(c2ccc(OCCCO)cc2)=N[C@@]1(CCS(=O)(=O)c1ccccc1)C(=O)NCC(O)CO (stereo not given in full)
[1]
  composite z-score: 0.751
[2]
  z-score: -1.46 (inactive)
[3]
  z-score: 0.732 (inactive)
[4]
  z-score: 0.848 (inactive)
[5]
  z-score: -0.249 (inactive)
[6]
  composite z-score: 1.29
[7]
  composite z-score: 0.15
[8]
  composite z-score: 1.26
[9]
  composite z-score: 0.774
[10]
  composite z-score: -1.02
[11]
  z-score: -0.562 (inactive)
[12]
  composite z-score: 0.0919
[13]
  z-score: 29.7 (active)
[14]
  z-score: 28.2 (active)
[15]
  z-score: 1.72 (inactive)
[16]
  z-score: 2.09 (inactive)
[17]
  z-score: -0.235
[18]
  z-score: 1.09 (inactive)
[19]
  z-score: -0.0647 (inactive)
[20]
  z-score: -1.07

## [N-]=[N+]=NCc1ccccc1C[C@]1(C(N)=O)COC(c2ccc(OCCCO)cc2)=N1
[1]
  composite z-score: 0.217
[2]
  z-score: -2.4 (inactive)
[3]
  z-score: -0.602 (inactive)
[4]
  z-score: -0.585 (inactive)
[5]
  z-score: -1.68 (inactive)
[6]
  composite z-score: 0.468
[7]
  composite z-score: 0.189
[8]
  composite z-score: 0.728
[9]
  composite z-score: 0.972
[10]
  composite z-score: -0.584
[11]
  z-score: 2.84 (inactive)
[12]
  composite z-score: 0.52
[13]
  z-score: 15.3 (active)
[14]
  z-score: 1 (inactive)
[15]
  z-score: 1.68 (inactive)
[16]
  z-score: -0.185 (inactive)
[17]
  z-score: 2.31
[18]
  z-score: -1.48 (inactive)
[19]
  z-score: -0.0652 (inactive)
[20]
  z-score: -1.07

## CN(C)CCCC[C@@H]1NC(=O)[C@@H]2C[C@H](C(=O)NCCCCCCN)[C@H](c3cccc(OCCO)c3)N2C1=O
[1]
  composite z-score: 0.017
[2]
  z-score: -0.96 (inactive)
[3]
  z-score: 0.168 (inactive)
[4]
  z-score: 0.139 (inactive)
[5]
  z-score: -0.347 (inactive)
[6]
  composite z-score: 2.1
[7]
  composite z-score: 0.831
[8]
  composite z-score: 1.17
[9]
  composite z-score: 1.99
[10]
  composite z-score: 0.68
[11]
  z-score: -0.3 (inactive)
[12]
  composite z-score: 1.1
[13]
  z-score: 3.07 (inactive)
[14]
  z-score: 0.198 (inactive)
[15]
  z-score: 1.87 (inactive)
[16]
  z-score: 0.105 (inactive)
[17]
  z-score: 0.292
[18]
  z-score: 0.956 (inactive)
[19]
  z-score: 1.14 (inactive)
[20]
  z-score: 0.941
